What all share (design): scale not given: direction of the effect not stated beside the values
Assay [1] concerns the target Protein translocase subunit SecA (Escherichia coli (strain K12)) (UniProt P10408). The assay can be described thus: Assay to Identify E. coli SecA ATPase Inhibitors. The format is functional. To be noted: 30 µM.
In assay [2] the target is T1, Ubiquitin-activating enzyme e1, putative (Leishmania donovani (strain BPK282A1)) (UniProt E9BSI1).
T1 sequence (whole entry): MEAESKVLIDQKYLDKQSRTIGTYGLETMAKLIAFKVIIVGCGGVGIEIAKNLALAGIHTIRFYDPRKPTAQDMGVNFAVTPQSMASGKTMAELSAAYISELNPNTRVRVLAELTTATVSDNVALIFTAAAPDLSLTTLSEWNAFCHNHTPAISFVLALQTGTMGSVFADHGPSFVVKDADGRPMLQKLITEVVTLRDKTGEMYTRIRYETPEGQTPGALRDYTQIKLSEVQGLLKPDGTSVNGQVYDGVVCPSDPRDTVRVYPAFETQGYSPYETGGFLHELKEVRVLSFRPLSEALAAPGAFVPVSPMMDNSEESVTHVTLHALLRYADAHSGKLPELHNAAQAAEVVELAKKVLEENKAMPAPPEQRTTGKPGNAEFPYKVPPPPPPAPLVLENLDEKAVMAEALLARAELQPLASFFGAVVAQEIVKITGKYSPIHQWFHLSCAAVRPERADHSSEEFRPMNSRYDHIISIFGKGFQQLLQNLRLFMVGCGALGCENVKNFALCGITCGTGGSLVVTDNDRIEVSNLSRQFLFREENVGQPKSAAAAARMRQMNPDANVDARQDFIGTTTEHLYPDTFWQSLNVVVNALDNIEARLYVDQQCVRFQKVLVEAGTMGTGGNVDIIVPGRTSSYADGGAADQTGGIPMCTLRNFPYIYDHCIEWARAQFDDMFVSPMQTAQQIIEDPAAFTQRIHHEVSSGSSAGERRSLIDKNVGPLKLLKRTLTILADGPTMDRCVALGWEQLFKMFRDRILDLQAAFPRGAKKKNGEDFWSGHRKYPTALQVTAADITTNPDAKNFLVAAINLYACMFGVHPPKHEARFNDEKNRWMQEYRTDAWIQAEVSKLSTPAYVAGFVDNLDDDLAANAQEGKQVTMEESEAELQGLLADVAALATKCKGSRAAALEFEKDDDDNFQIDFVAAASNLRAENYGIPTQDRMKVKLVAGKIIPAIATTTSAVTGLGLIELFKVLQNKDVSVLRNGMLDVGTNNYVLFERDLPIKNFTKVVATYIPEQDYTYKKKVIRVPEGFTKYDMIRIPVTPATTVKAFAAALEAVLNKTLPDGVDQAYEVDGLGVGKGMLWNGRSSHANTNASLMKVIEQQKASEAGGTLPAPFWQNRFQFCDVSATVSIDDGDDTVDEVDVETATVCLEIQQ
The assay can be described thus: Leishmania donovani Ubiquitin Activating Enzyme (LdE1). It is filed as functional. To be noted: 30 µM.

Assay [3] concerns the target T2, Aspartate--tRNA(Asp/Asn) ligase (Mycobacterium tuberculosis (strain ATCC 25618 / H37Rv)) (UniProt P9WFW3). Note: in the data most compounds retested in dose-response had high values.
T2 sequence (whole entry): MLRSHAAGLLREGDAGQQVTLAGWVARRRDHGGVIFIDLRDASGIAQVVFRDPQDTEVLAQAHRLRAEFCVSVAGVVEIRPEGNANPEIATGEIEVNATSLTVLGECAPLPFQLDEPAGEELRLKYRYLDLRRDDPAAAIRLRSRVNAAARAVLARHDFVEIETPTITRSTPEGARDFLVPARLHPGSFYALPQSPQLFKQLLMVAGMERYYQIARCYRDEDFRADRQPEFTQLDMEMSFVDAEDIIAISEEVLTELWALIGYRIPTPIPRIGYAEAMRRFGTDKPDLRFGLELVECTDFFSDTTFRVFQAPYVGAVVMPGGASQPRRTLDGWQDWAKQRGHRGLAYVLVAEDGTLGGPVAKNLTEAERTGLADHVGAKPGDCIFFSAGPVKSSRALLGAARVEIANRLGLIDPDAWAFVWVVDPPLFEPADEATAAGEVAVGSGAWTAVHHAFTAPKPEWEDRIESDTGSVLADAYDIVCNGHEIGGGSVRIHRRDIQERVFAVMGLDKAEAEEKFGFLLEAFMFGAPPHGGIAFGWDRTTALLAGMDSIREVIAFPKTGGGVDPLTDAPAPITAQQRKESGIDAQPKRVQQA
As to the kind of experiment: Assay for Asp RNA synthetase-1 from Mycobacterium tuberculosis. It is filed as functional. To be noted: 30 µM.

Assay [4] addresses Sialic acid-binding Ig-like lectin 9 (Homo sapiens) (UniProt Q9Y336). The assay can be described thus: Hs-Siglec9 ALPHAscreen SOP 20170721. To be noted: 10 µM. On the technique in general: Alpha assays give light when donor and acceptor beads are brought close together.
For another assay, the system named is Trypanosoma cruzi. The assay can be described thus: Trypanosoma cruzi phosphomannomutase and mannose-1-phosphate guanylyltransferase assay. It is filed as functional. To be noted: 10 µM.
Assay [5] deals with T3, Arginase-2, mitochondrial (Homo sapiens) (UniProt P78540).
T3 sequence (whole entry): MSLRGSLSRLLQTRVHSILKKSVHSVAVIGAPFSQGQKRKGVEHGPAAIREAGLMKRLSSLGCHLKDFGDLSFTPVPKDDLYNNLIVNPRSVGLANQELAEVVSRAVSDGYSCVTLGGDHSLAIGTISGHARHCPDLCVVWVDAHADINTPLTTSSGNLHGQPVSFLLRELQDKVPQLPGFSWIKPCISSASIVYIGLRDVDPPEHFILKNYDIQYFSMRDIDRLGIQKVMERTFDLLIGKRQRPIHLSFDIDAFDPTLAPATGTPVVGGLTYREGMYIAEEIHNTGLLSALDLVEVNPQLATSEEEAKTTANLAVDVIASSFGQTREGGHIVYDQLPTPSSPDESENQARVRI
As to the kind of experiment: in vitro enzyme assay to detect the production of urea directly proportional to the activity of Arginase II. Note: in the data most compounds retested in dose-response had high values. It is filed as functional. To be noted: 33.3 µM.

The target of assay [6] is T4, Proteasome subunit beta (Trypanosoma cruzi) (UniProt O96673).
T4 sequence (whole entry): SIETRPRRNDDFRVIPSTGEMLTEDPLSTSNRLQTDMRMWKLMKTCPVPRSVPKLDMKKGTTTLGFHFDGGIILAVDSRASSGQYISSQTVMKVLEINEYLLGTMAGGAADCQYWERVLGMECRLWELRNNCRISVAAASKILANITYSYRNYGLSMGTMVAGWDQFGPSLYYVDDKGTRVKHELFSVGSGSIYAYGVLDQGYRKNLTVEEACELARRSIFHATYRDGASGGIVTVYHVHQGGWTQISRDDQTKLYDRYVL
The assay can be described thus: Trypanosoma cruzi proteasome chymotrypsin-like activity (TcProtChymo) assay. Note: in the data most compounds retested in dose-response had high values. The format is functional. To be noted: 9.37 µM.

The species named for the next assay is Homo sapiens. The assay can be described thus: To identify inhibition of the IFN signalling (Jak-Stat) pathway via expression of an eGFP reporter gene under the control of an IFN-stimulated response element (ISRE) containing MxA promoter. The format is functional. The note with it: 30 µM. Background: A reporter such as luciferase makes a cellular process visible.

The target in assay [7] is Shiga toxin 2 (Escherichia coli O157:H7) (UniProt P09385+P09386). As to the kind of experiment: E. coli 0.157:H7 Shiga Toxin SOP - stx2 screening assay. The format is functional. To be noted: 30 µM.
Assay [8] addresses T5, Tyrosyl-tRNA synthetase, putative (Trypanosoma cruzi (strain CL Brener)) (UniProt Q4DSP6).
T5 sequence (whole entry): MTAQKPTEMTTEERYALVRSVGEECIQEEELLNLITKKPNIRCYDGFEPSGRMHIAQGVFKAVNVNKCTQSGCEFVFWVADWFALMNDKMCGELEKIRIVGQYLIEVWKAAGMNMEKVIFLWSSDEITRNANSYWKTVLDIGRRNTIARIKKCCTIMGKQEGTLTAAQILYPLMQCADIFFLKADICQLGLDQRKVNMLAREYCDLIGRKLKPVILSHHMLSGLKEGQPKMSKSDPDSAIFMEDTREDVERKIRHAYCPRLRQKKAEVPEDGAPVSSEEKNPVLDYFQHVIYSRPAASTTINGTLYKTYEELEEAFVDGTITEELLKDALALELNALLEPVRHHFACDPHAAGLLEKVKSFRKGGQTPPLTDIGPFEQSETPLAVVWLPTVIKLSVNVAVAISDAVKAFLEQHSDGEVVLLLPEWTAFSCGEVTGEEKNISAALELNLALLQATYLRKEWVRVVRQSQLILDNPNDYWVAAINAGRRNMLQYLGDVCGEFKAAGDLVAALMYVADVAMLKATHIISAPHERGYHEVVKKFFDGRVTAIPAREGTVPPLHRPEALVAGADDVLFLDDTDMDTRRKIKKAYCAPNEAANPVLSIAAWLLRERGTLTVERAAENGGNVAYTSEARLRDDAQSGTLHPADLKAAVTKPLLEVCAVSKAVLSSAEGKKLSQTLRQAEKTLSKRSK
As to the kind of experiment: Trypanosoma cruzi tyrosyl tRNA synthetase (TcYRS) _High Tyrosine SOP. Note: in the data most compounds retested in dose-response had high values. The format is functional. The note with it: 30 µM.

Assay [9] concerns the target T5, Tyrosyl-tRNA synthetase, putative (Trypanosoma cruzi (strain CL Brener)). The assay can be described thus: Trypanosoma cruzi tyrosyl tRNA synthetase (TcYRS) SOP. The format is functional. The note with it: 30 µM.
For assay [10], the target named is Chromo domain-containing protein 1 (Saccharomyces cerevisiae (strain ATCC 204508 / S288c) (Baker's yeast)) (UniProt P32657). As to the kind of experiment: ScCHD-1 Enzyme Inhibition Assay. Note: in the data most compounds retested in dose-response had high values. The format is functional. To be noted: 30 µM.
For assay [11], the target named is AMP-activated protein kinase, AMPK (Homo sapiens) (UniProt P54646+O43741+P54619+Q9UGJ0+Q9Y478+Q13131+Q9UGI9). As to the kind of experiment: AMP-dependent Kinase enzyme assay. An in vitro enzyme assay that detects ADP turnover that is directly proportional to AMPK activity. This uses naive AMPK that is activated during the assay with MK-8722. The format is functional. To be noted: 30 µM.

From ChEMBL document CHEMBL3988442, “University of Dundee, Small-Polar-MMV Screening Library” (2021) come the findings set out here.

Molecules are shown by their SMILES. For part of these data: Results with a measured potency or affinity are listed apart.

Sialic acid-binding Ig-like lectin 9 (Homo sapiens), sequence (Q9Y336 whole entry): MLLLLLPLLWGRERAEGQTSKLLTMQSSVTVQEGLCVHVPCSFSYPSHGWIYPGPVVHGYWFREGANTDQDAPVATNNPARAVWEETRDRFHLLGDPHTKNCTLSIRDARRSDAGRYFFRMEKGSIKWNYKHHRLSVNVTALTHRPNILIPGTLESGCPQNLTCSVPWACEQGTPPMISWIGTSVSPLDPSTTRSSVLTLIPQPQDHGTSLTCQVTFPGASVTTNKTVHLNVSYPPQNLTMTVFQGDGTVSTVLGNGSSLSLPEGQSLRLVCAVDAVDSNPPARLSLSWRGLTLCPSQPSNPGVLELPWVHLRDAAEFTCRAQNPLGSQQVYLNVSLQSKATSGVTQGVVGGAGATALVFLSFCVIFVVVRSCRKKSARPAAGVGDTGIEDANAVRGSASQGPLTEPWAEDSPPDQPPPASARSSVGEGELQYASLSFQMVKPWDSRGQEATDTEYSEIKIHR
Chromo domain-containing protein 1 (Saccharomyces cerevisiae (strain ATCC 204508 / S288c) (Baker's yeast)), sequence (P32657 whole entry, the tested form may be a part): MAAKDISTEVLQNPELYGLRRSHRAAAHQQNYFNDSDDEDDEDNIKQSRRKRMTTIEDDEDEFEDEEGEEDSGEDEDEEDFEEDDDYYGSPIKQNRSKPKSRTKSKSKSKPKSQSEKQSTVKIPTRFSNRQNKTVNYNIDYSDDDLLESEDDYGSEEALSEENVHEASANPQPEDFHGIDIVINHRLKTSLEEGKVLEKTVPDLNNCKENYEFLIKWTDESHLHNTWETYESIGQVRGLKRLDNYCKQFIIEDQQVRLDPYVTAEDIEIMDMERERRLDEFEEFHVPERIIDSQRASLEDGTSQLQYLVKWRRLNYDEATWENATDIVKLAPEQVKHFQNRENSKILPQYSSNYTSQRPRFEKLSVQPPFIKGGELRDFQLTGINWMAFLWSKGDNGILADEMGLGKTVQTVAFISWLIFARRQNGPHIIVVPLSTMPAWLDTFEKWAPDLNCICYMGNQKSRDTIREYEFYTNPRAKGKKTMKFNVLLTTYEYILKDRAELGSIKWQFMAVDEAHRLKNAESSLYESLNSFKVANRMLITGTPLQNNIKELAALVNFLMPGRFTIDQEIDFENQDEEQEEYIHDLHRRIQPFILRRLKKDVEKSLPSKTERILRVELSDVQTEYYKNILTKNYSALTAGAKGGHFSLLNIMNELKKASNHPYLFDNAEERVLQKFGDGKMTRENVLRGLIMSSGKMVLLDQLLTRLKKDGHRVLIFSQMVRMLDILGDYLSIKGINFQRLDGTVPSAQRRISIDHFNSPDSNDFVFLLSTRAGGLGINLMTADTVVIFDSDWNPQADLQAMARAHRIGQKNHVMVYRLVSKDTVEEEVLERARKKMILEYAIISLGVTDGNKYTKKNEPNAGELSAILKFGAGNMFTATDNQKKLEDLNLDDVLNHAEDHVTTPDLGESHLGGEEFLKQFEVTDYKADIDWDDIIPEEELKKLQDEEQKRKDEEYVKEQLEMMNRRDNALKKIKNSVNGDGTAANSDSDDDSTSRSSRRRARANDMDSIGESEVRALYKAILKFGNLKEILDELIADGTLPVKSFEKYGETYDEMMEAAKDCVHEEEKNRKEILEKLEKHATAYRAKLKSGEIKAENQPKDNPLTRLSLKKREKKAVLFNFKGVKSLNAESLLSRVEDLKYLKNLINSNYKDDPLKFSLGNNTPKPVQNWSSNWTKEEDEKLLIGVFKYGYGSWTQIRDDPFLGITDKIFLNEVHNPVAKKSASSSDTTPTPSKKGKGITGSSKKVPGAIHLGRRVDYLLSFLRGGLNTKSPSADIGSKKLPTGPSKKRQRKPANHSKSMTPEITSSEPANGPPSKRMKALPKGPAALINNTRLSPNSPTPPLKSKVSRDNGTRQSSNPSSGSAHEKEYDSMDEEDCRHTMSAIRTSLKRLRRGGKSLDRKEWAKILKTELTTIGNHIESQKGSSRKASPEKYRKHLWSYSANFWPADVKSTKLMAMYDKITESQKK
Protein translocase subunit SecA (Escherichia coli (strain K12)), sequence (P10408 whole entry): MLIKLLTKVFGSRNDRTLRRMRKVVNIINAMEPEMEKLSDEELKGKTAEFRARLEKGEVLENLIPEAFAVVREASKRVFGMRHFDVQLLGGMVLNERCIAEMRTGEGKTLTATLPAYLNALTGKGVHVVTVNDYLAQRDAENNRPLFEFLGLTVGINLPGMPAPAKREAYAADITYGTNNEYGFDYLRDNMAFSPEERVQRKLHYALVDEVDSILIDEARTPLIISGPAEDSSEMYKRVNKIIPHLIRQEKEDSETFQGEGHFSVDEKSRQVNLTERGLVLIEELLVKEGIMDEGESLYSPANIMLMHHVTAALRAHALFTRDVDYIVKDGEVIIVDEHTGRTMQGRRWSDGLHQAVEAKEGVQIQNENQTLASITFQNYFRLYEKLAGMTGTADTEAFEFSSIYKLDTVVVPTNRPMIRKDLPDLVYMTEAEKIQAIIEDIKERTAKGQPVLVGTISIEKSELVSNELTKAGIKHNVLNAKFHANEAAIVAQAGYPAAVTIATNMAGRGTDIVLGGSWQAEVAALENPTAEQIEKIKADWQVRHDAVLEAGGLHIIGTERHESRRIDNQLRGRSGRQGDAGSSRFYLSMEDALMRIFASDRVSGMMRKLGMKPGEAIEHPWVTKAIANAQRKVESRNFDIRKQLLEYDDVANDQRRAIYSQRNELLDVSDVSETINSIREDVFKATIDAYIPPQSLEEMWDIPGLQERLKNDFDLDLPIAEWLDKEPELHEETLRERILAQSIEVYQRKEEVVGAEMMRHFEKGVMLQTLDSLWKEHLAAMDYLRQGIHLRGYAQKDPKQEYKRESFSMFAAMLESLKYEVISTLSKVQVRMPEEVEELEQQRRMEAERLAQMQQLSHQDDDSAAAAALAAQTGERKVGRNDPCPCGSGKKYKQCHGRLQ

Regarding `CC[C@H]1N(C)CCC[C@]12CCC(=O)N2Cc1ccncc1`, the Percent Effect in assay [1] was -1.96%; in [2] it was 32.5%; in assay [3] it was 0.228%; in assay [4], 0.456%; in the assay with Trypanosoma cruzi it was 1.69%; in [5], -1.83%. Moreover, the Percent Effect in assay [6] was 14.3%; in the assay listed under Homo sapiens, 16.7%; in assay [7], -15.6%; in [8], 7.73%; in assay [9], 10%; in assay [10], -8.84%.

As to `Cc1cccc(CN2C(=O)C[C@H]3[C@@H]2CCN3Cc2ccccn2)n1`, the Percent Effect in assay [1] is 0.959%; in assay [2], 22.1%; in assay [3], 3.98%; in assay [4] it was -1.08%; in the assay on Trypanosoma cruzi, -1.13%; in assay [5], -1.83%. Besides, the Percent Effect in assay [6] is 12.8%; in the assay listed under Homo sapiens it was -7.67%; in assay [7], -19.3%; in assay [8], -0.966%; in assay [9] it was 20%; in assay [10], -6.04%.

Take `CCc1noc(C(C)N2CCNCC2)n1` (stereo not given): the Percent Effect in assay [1] is -5.07%; in assay [2], 5.33%; in assay [3], -11.9%; in [4], 0.232%; with Trypanosoma cruzi, -0.602%; in assay [5], -2.22%. Moreover, the Percent Effect is 13.3% in assay [6]; -0.55% in the assay filed under Homo sapiens; 6.76% in assay [7]; 2.63% in assay [8]; 2.56% in assay [9]; -9.82% in assay [10].

As for `Cc1noc(C)c1CN1CCO[C@H]2CNC[C@H]21`, the Percent Effect was -3.48% in [1]; 9.09% in assay [2]; 7.37% in [3]; -4.93% in assay [4]; -4.19% with Trypanosoma cruzi; -2.02% in assay [5]. Further, the Percent Effect is 20% in assay [6]; 8.41% in the assay listed under Homo sapiens; 2.96% in [7]; 0.526% in assay [8]; 7.69% in assay [9]; -4.21% in assay [10].

`O=C(C1CC(=O)N(c2ccccc2Br)C1)N1CCC2(CC1)OCCO2` (stereo not given): the Percent Effect in assay [1] is -3.76%; in [2], -10.7%; in [3], 2.47%; in assay [11], -5.79%; in assay [4], -2.82%; in the assay with Trypanosoma cruzi it was -3.21%. The Percent Effect is 2.6% in assay [5]; 11.2% in assay [6]; 0.465% in the assay listed under Homo sapiens; 1.64% in assay [8]; 8.64% in assay [9]; -2.41% in [10].
